Laboratory results reported in PubChem BioAssay AID1159580 (chemical genetic matrix, 2015).
Several values for one entry are separate records, joined by “and”; a condition that tells them apart may be missing. Equal entries are not always repeated. Out of some 5,500 compounds screened, about 2,000 (36%) were called active. Another 18% or so got no clear call; they are omitted. The list shows a part of the results. A number with no mark means an inactive call. Cut-off read from the data, not from the text of the source: active = normalized growth mostly below about 0.91 (no sharp cut-off); inconclusive = no clear call, values can overlap the other calls; inactive = mostly above about 0.92.

Assay: chemical genetic growth profiling, strain panel (AID 1159580);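 note: tested at 20 µM; growth read once vehicle control cultures reached saturation at 30 °C; 1 = growth at the plate median or of vehicle wells; lower values mean less growth of the strain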
Details: S. cerevisiae deletion strains, growth OD

Which normalized growth (locus YAL013W, strain DEP1, active compounds read low) does the source give for `C[C@H](CCC(=O)O)[C@H]1CCC2C3C(CC[C@@]21C)[C@@]1(C)CC[C@@H](O)C[C@H]1C[C@H]3O` (stereo partly drawn) here?
The normalized growth was 1.02.

What about the normalized growth (locus YAL021C, strain ccr4, active compounds read low) of the same compound?
The normalized growth was 1.01.

What about the normalized growth (locus YAL026C, strain drs2, active compounds read low) of the same compound?
The normalized growth was 0.987.

And the normalized growth (locus YAL030W, strain snc1, active compounds read low)?
Its normalized growth is 1.02.

What about the normalized growth (locus YBL061C, strain skt5, active compounds read low) of the same compound?
The normalized growth was 1.02.

And the normalized growth (locus YBR009C, strain hhf1, active compounds read low)?
Its normalized growth is 0.973.

And the normalized growth (locus YBR021W, strain FUR4, active compounds read low)?
The normalized growth was 1.02.

And the normalized growth (locus YBR023C, strain chs3, active compounds read low)?
The normalized growth was 1.01.

What about the normalized growth (locus YBR171W, strain sec66, active compounds read low) of the same compound?
The normalized growth was 1.

What about the normalized growth (locus YBR229C, strain ROT2, active compounds read low) of the same compound?
Its normalized growth is 1.02.

And the normalized growth (locus YBR231C, strain swc5, active compounds read low)?
The normalized growth was 1.03.

What about the normalized growth (locus YBR279W, strain paf1, active compounds read low) of the same compound?
The normalized growth was 1.01.

What about the normalized growth (locus YCL011C, strain gbp2, active compounds read low) of the same compound?
The normalized growth was 1.

What about the normalized growth (locus YCL016C, strain dcc1, active compounds read low) of the same compound?
The normalized growth was 0.982.

What about the normalized growth (locus YCL029C, strain bik1, active compounds read low) of the same compound?
Its normalized growth is 1.05.

And the normalized growth (locus YCL061C, strain MRC1, active compounds read low)?
The normalized growth was 0.998.

And the normalized growth (locus YCL069W, strain vba3, active compounds read low)?
The normalized growth was 1.02.

What about the normalized growth (locus YCR088W, strain abp1, active compounds read low) of the same compound?
Its normalized growth is 1.02.

And the normalized growth (locus YDL005C, strain med2, active compounds read low)?
Its normalized growth is 1.01.

And the normalized growth (locus YDL035C, strain GPR1, active compounds read low)?
Its normalized growth is 0.985.

And the normalized growth (locus YDL040C, strain nat1, active compounds read low)?
The normalized growth was 1.01.

What about the normalized growth (locus YDL074C, strain BRE1, active compounds read low) of the same compound?
Its normalized growth is 1.09.

And the normalized growth (locus YDL101C, strain DUN1, active compounds read low)?
Its normalized growth is 1.02.

And the normalized growth (locus YDL134C, strain PPH21, active compounds read low)?
Its normalized growth is 1.

What about the normalized growth (locus YDL185W, strain tfp1, active compounds read low) of the same compound?
Its normalized growth is 1.07.

What about the normalized growth (locus YDL192W, strain arf1, active compounds read low) of the same compound?
The normalized growth was 1.05.

And the normalized growth (locus YDR001C, strain nth1, active compounds read low)?
Its normalized growth is 1.02.

What about the normalized growth (locus YDR069C, strain doa4, active compounds read low) of the same compound?
The normalized growth was 1.01.

And the normalized growth (locus YDR101C, strain arx1, active compounds read low)?
The normalized growth was 1.04.

What about the normalized growth (locus YDR137W, strain rgp1, active compounds read low) of the same compound?
Its normalized growth is 0.786 (active).

And the normalized growth (locus YDR159W, strain sac3, active compounds read low)?
Its normalized growth is 1.02.

What about the normalized growth (locus YDR162C, strain NBP2, active compounds read low) of the same compound?
Its normalized growth is 1.02.

What about the normalized growth (locus YDR195W, strain ref2) of the same compound?
The normalized growth was 1.13.

What about the normalized growth (locus YDR297W, strain sur2, active compounds read low) of the same compound?
The normalized growth was 1.02.

And the normalized growth (locus YDR318W, strain mcm21, active compounds read low)?
The normalized growth was 1.03.

And the normalized growth (locus YDR334W, strain swr1, active compounds read low)?
Its normalized growth is 1.04.

And the normalized growth (locus YDR335W, strain msn5, active compounds read low)?
The normalized growth was 1.02.

And the normalized growth (locus YDR388W, active compounds read low)?
The normalized growth was 1.04.

What about the normalized growth (locus YDR392W, strain spt3, active compounds read low) of the same compound?
Its normalized growth is 0.923.

What about the normalized growth (locus YDR502C, strain sam2, active compounds read low) of the same compound?
The normalized growth was 1.04.

What about the normalized growth (locus YEL003W, strain gim4, active compounds read low) of the same compound?
The normalized growth was 0.998.

And the normalized growth (locus YEL037C, strain rad23, active compounds read low)?
Its normalized growth is 1.02.

What about the normalized growth (locus YEL061C, strain CIN8 (second series), active compounds read low) of the same compound?
Its normalized growth is 1.02.

What about the normalized growth (locus YEL061C, strain CIN8, active compounds read low) of the same compound?
The normalized growth was 1.02.

And the normalized growth (locus YER015W, strain faa2, active compounds read low)?
Its normalized growth is 1.05.

What about the normalized growth (locus YER016W, strain bim1, active compounds read low) of the same compound?
The normalized growth was 1.01.

What about the normalized growth (locus YER110C, active compounds read low) of the same compound?
The normalized growth was 1.05.

What about the normalized growth (locus YER111C, strain swi4, active compounds read low) of the same compound?
Its normalized growth is 1.02.

And the normalized growth (locus YER155C, strain BEM2 (second series), active compounds read low)?
Its normalized growth is 1.05.

What about the normalized growth (locus YER155C, strain BEM2, active compounds read low) of the same compound?
Its normalized growth is 1.04.

And the normalized growth (locus YER167W, strain BCK2, active compounds read low)?
Its normalized growth is 1.03.

And the normalized growth (locus YFR010W, strain ubp6, active compounds read low)?
The normalized growth was 1.03.

And the normalized growth (locus YGL078C, strain dbp3, active compounds read low)?
The normalized growth was 0.953.

What about the normalized growth (locus YGL086W, strain mad1, active compounds read low) of the same compound?
The normalized growth was 1.03.

And the normalized growth (locus YGL167C, strain pmr1, active compounds read low)?
The normalized growth was 1.02.

What about the normalized growth (locus YGL173C, strain kem1, active compounds read low) of the same compound?
The normalized growth was 0.969.

What about the normalized growth (locus YGL227W, strain vid30, active compounds read low) of the same compound?
Its normalized growth is 1.02.

What about the normalized growth (locus YGL240W, strain doc1, active compounds read low) of the same compound?
Its normalized growth is 1.02.

And the normalized growth (locus YGL248W, strain PDE1, active compounds read low)?
Its normalized growth is 1.01.

And the normalized growth (locus YGL253W, strain hxk2, active compounds read low)?
Its normalized growth is 1.01.

What about the normalized growth (locus YGR078C, strain PAC10, active compounds read low) of the same compound?
Its normalized growth is 1.03.

What about the normalized growth (locus YGR135W, strain pre9, active compounds read low) of the same compound?
The normalized growth was 1.02.

What about the normalized growth (locus YGR252W, strain gcn5, active compounds read low) of the same compound?
Its normalized growth is 0.929.

What about the normalized growth (locus YHR013C, strain ard1, active compounds read low) of the same compound?
The normalized growth was 1.06.

What about the normalized growth (locus YHR027C, strain rpn1, active compounds read low) of the same compound?
The normalized growth was 1.01.

What about the normalized growth (locus YHR030C, strain SLT2, active compounds read low) of the same compound?
The normalized growth was 1.05 and 0.889.

What about the normalized growth (locus YHR079C, strain IRE1 (second series), active compounds read low) of the same compound?
The normalized growth was 1.05.

And the normalized growth (locus YHR079C, strain IRE1, active compounds read low)?
The normalized growth was 0.87.

And the normalized growth (locus YHR094C, strain hxt1, active compounds read low)?
The normalized growth was 1.05.

And the normalized growth (locus YHR129C, strain ARP1, active compounds read low)?
The normalized growth was 1.03.

And the normalized growth (locus YHR142W, strain chs7, active compounds read low)?
The normalized growth was 0.993.

And the normalized growth (locus YHR200W, strain rpn10, active compounds read low)?
Its normalized growth is 1.06.

What about the normalized growth (locus YIL066C, strain RNR3, active compounds read low) of the same compound?
Its normalized growth is 1.03.

What about the normalized growth (locus YIL073C, strain SPO22, active compounds read low) of the same compound?
The normalized growth was 1.12.

And the normalized growth (locus YIL125W, strain kgd1, active compounds read low)?
The normalized growth was 1.05.

And the normalized growth (locus YIR030C, strain dcg1, active compounds read low)?
The normalized growth was 1.05.

What about the normalized growth (locus YJL092W, strain hpr5, active compounds read low) of the same compound?
The normalized growth was 1.03.

And the normalized growth (locus YJL095W, strain BCK1 (second series), active compounds read low)?
The normalized growth was 1.02.

What about the normalized growth (locus YJL095W, strain BCK1, active compounds read low) of the same compound?
The normalized growth was 1.04 and 0.89.

And the normalized growth (locus YJL115W, strain asf1, active compounds read low)?
The normalized growth was 1.03.

What about the normalized growth (locus YJL129C, strain trk1, active compounds read low) of the same compound?
The normalized growth was 1.03.

And the normalized growth (locus YJL134W, strain LCB3, active compounds read low)?
The normalized growth was 1.03.

What about the normalized growth (locus YJL154C, strain vps35, active compounds read low) of the same compound?
The normalized growth was 1.03.

And the normalized growth (locus YJL164C, strain tpk1, active compounds read low)?
The normalized growth was 0.992.

And the normalized growth (locus YJL166W, strain qcr8, active compounds read low)?
Its normalized growth is 0.979.

What about the normalized growth (locus YJL168C, strain set2, active compounds read low) of the same compound?
The normalized growth was 1.05.

And the normalized growth (locus YJL187C, strain SWE1 (second series), active compounds read low)?
The normalized growth was 1.

And the normalized growth (locus YJL187C, strain SWE1, active compounds read low)?
Its normalized growth is 1.02.
